Source: PubChem BioAssay (NCI)
The panel holds about 83,000 compounds, 20% with a hit somewhere; the sample as a whole holds those more often.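 Percent growth is the endpoint: 0 to 100 indicates growth inhibition (40 means 60% inhibition), 0 means no net growth, and negative values indicate cell death.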 Unmarked numbers belong to inactive results. Calls of active or inactive are those of the source. Rule for the calls: active = growth percent below 10; inactive = the rest.

Columns and labels:
Experiment in all cases: NCI-60 one-dose screen, 48 h (100 = growth as untreated, 0 = no growth, -100 = all killed)
Conditions in all cases: 10 µM unless noted
[1] = system: HCT-15 colon
[2] = system: HT29 colon
[3] = system: SNB-75 CNS
[4] = system: SNB-19 CNS
[5] = system: U251 CNS
[6] = system: PC-3 prostate
[7] = system: SK-MEL-5 melanoma
[8] = system: UACC-62 melanoma
[9] = system: LOX IMVI melanoma
[10] = system: SK-MEL-28 melanoma
[11] = system: SK-MEL-2 melanoma
[12] = system: EKVX NSCLC
[13] = system: SN12C renal
[14] = system: UO-31 renal
[15] = system: TK-10 renal
[16] = system: ACHN renal
[17] = system: CAKI-1 renal
[18] = system: A498 renal
[19] = system: CCRF-CEM leukemia
[20] = system: MOLT-4 leukemia

| Structure (SMILES) | growth [1] | growth [2] | growth [3] | growth [4] | growth [5] | growth [6] | growth [7] | growth [8] | growth [9] | growth [10] | growth [11] | growth [12] | growth [13] | growth [14] | growth [15] | growth [16] | growth [17] | growth [18] | growth [19] | growth [20] |
| --- | --- | --- | --- | --- | --- | --- | --- | --- | --- | --- | --- | --- | --- | --- | --- | --- | --- | --- | --- | --- |
| O=C(/C(=C\c1ccc([N+](=O)[O-])cc1)S(=O)Cc1ccc(Cl)cc1)c1ccc(Cl)cc1 (stereo not given) | 34.8% | 16.5% | 93% | 71.6% | 53.6% | 66.9% | 90.7% | 69.2% | 40.5% | 86.8% | 94.6% | 98.5% | 49.6% | 70.4% | 91.9% | 64.6% | 83.8% | 77.4% | 22% | 25.1% |
| CCOc1ccc(Nc2nc(-c3ccc4c(c3)NC(=O)CO4)cs2)cc1 | 51.3% | 62% | 56.8% | 81.4% | 66.8% | 24.6% | -11.2% (active) | 52.1% | 43.9% | 33.6% | 81.3% | 89% | 78.6% | 63.7% | 85.5% | 52.3% | 108% | 103% | 32.9% | 6.58% (active) |
| CCc1c2c(nc3ccc(OCc4ccc(B(O)O)cc4)cc13)-c1cc3c(c(=O)n1C2)COC(=O)[C@]3(O)CC | 18% | 3.65% (active) | -7.42% (active) | 8.1% (active) | -12% (active) | 24.4% | -67.5% (active) | -25.1% (active) | -47.8% (active) | 36% | 7.66% (active) | 25.4% | 6.55% (active) | -15.8% (active) | 27.5% | -12.6% (active) | -21% (active) | -58.4% (active) | 4.37% (active) | -5.64% (active) |
| COc1ccc(/C=C/c2nc(Nc3ccc(S(=O)(=O)NC(C)=O)cc3)c3ccccc3n2)cc1 | 55.2% | 67.2% | 97.7% | 78.9% | 74.8% | 79.3% | 77.1% | 25.6% | 38.3% | 96.1% | 99% | 81.6% | 86.7% | 80.6% | 92% | 68.6% | 59.6% | 9.58% (active) | 81.7% | 79.3% |
| COc1ccc(C(=O)C2C(C#N)C(C#N)C3c4ccccc4C=CN23)cc1 (stereo not given) | 94.5% | 84.4% | 74.8% | 85.4% | 93.6% | 84.7% | 84.2% | 63% | 87.8% | 98.9% | 88.5% | 84.2% | 80.9% | 60.7% | 131% | 91.3% | 72.4% | 80.9% | 82.5% | 95.6% |
| CCOC(=O)c1cc(C(=O)c2ccc(OC)c(OC)c2)n2c1ccc1ccccc12 | 84.5% | 103% | 48.5% | 94% | 96.2% | 81.7% | 89.8% | 74.3% | 85.1% | 106% | 104% | 76.1% | 83.7% | 58.4% | 154% | 91% | 64.6% | 97.1% | 94% | 89.6% |
| C=C(C)[C@@H]1CC[C@]2(C(=O)N[C@H](CO)Cc3ccccc3)CC[C@]3(C)[C@H](CC[C@@H]4[C@@]5(C)CCCNC(C)(C)[C@@H]5CC[C@]43C)[C@@H]12 | -82.3% (active) | -86.1% (active) | -95.1% (active) | -88% (active) | -89.7% (active) | -84.9% (active) | -95.5% (active) | -85.6% (active) | -86.2% (active) | -92.3% (active) | -92.5% (active) | -84.1% (active) | -83.3% (active) | -92.6% (active) | -94.7% (active) | -95.9% (active) | -93.5% (active) | -97.9% (active) | -46.7% (active) | -62.6% (active) |
| Oc1cccc(CCc2ccc(Oc3cc(CCc4cccc(O)c4)cc(O)c3O)cc2)c1 | 39.1% | 99.2% | 72.8% | 89% | 74.5% | 63.5% | 70.2% | 73.3% | 62.7% | 88.6% | 84.1% | 85.1% | 67.9% | 36.4% | 111% | 77.1% | 52.7% | 95.2% | 24.1% | 18% |
| CCOC(=O)C1=C(CCl)NC(=O)NC1c1ccc2c(c1)OCO2 (stereo not given) | 3.53% (active) | 6.92% (active) | 77.6% | 64.4% | 18.5% | 53.9% | 9.17% (active) | 31.4% | 21% | 45.6% | 69.5% | 52.7% | 20.1% | 56.9% | 57.3% | 31% | 47% | 98% | 10.8% | 37.7% |
| CCOC(=O)CC1CSC(N/N=C/c2ccc(-n3cccn3)cc2)=N1 (stereo not given) | 104% | 99.3% | 101% | 98.9% | 96.9% | 99.6% | 98.1% | 92.5% | 97.4% | 111% | 113% | 108% | 100% | 90.9% | 108% | 109% | 102% | 97.8% | 94.1% | 97.3% |
| COc1ccc(C(=O)c2nc3ccccc3n2CC(=O)c2ccc(F)cc2)cc1 | 56% | 55% | 59.6% | 95.6% | 90.5% | 83.2% | 88% | 65.3% | 94.5% | 80.2% | 72.4% | 190% | 92.7% | 88.3% | 84.2% | 105% | 115% | 116% | 79.6% | 74.8% |
| NS(=O)(=O)c1ccc(CCN2C(=O)C=CC2=O)cc1 | 99.3% | 97.2% | 99.3% | 107% | 104% | 100% | 104% | 104% | 97% | 107% | 98.2% | 102% | 110% | 84.5% | 89.7% | 102% | 94.8% | 106% | 99% | 97.4% |
| O=Cc1ccc(-c2cn3ccnc3c(-c3ccc4ncn(Cc5ccccc5)c4c3)n2)cc1 | 50.9% | 82.5% | 78.6% | 85.6% | 68% | 81% | 43.5% | 62.9% | 53.1% | 92.5% | 72.2% | 79.1% | 79.3% | 17.8% | 99.3% | 88.4% | 63.4% | 88.8% | 22.1% | 41.3% |
| COc1ccc(OC)c(CCn2cncc2-c2c[nH]c3ccccc23)c1 | 71.4% | 86.6% | 3.33% (active) | 85.1% | 87.8% | 71.4% | 49.7% | 59.2% | 79.6% | 90.3% | 73.5% | 64.8% | 72% | 46.6% | 149% | 76.7% | 66.7% | 61.8% | 68.1% | 75.3% |
| COc1ccc2c(c1)oc1c(C)c3c(c(C)c12)C(=O)N(CCN1CCOCC1)C3=O | 102% | 99.3% | 99.5% | 97.5% | 105% | 82.8% | 97.5% | 93.3% | 96.4% | 103% | 124% | 110% | 93.2% | 85.1% | 115% | 104% | 88.1% | 109% | 77.4% | 83.1% |
